Assay results from PubChem BioAssay (NCATS).
Values joined by “and” are separate entries in the source; they are usually repeats but may differ in a detail not shown here. Equal entries are not always repeated. Inconclusive results are not listed. Active and inactive are the calls of the source. Calls follow the shape of the dose curve; as a rule, active = well fitted curve in the direction sought with a large enough effect; inconclusive = small, poorly fitted or top-dose-only effect, or another doubt; inactive = no such curve, though single readings can be large; an effect the other way counts as inactive or inconclusive.

Tests used:
[1] = qHTS of pediatric cancer cell lines to identify multiple opportunities for drug repurposing: Primary screen for MG 63 (6-TG R) cells (AID 1347105); also: nearly all actives have a fitted effect of over 50% in size
Method in brief: (§1)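 Quantitative HTS format: each compound titrated (MIPE 11 points from 0.78 nM, NPC 8 points from 0.59 nM) onto cells plated 5 hours earlier. After 48 h at 37 degrees C, CellTiter-Glo luminescence was recorded.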

[2] = qHTS of pediatric cancer cell lines to identify multiple opportunities for drug repurposing: Primary screen for control Hh wild type fibroblast cells (AID 1347106); also: nearly all actives have a fitted effect of over 55% in size; also: potency is read from the fitted curve at half-maximal effect
Method in brief: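 Viability after 48 h compound treatment at 37C, 500-1,000 cells/well, read as ATP luminescence with CellTiter-Glo. Primary screens used 11-point (MIPE, 0.78 nM-46 µM) or 8-point (NPC, 0.59 nM-46 µM) final concentrations; follow-up screens used 11-point dilutions.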

[3] = qHTS of pediatric cancer cell lines to identify multiple opportunities for drug repurposing: Primary screen for Rh30 cells (AID 1347107); also: nearly all actives have a fitted effect of over 75% in size; also: potency is read from the fitted curve at half-maximal effect
Method in brief: (§2)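 Cells (500-1,000/well) in growth media were settled 5 h at 37 degrees C, then given compounds for 48 h. Viability was read as CellTiter-Glo luminescence. Primary runs used MIPE at 11 points (0.78 nM-46 µM) and NPC at 8 points (0.59 nM-46 µM); follow-ups used 11 points.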

[4] = qHTS of pediatric cancer cell lines to identify multiple opportunities for drug repurposing: Primary screen for RD cells (AID 1347104); also: nearly all actives have a fitted effect of over 55% in size; also: potency is read from the fitted curve at half-maximal effect
Method in brief: as §1

[5] = qHTS of pediatric cancer cell lines to identify multiple opportunities for drug repurposing: Primary screen for Rh41 cells (AID 1347108); also: nearly all actives have a fitted effect of over 70% in size; also: potency is read from the fitted curve at half-maximal effect
Method in brief: as §1

[6] = qHTS of pediatric cancer cell lines to identify multiple opportunities for drug repurposing: Confirmatory screen for NB1643 cells (AID 1347109); also: nearly all actives have a fitted effect of over 45% in size; also: potency is read from the fitted curve at half-maximal effect
Method in brief: as §2

[7] = qHTS of pediatric cancer cell lines to identify multiple opportunities for drug repurposing: Confirmatory screen for A673 cells (AID 1347110);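 also: cells exposed to compound for 48 h before the viability read; nearly all actives have a fitted effect of over 65% in size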; also: potency is read from the fitted curve at half-maximal effect
Method in brief: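 Viability was read as ATP luminescence (CellTiter-Glo) after 48 h of compound exposure at 37 C in A673 cells seeded at 500-1,000/well. Titrations reached 46 uM final, with 11 points in the confirmatory screen. Concentration-response curves were fitted directly.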

[8] = qHTS of pediatric cancer cell lines to identify multiple opportunities for drug repurposing: Confirmatory screen for SK-N-MC cells (AID 1347111);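 also: cells exposed to compound for 48 h before the readout; nearly all actives have a fitted effect of over 70% in size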; also: potency is read from the fitted curve at half-maximal effect
Method in brief: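 Metabolically active cells were quantified by ATP-dependent luminescence (CellTiter-Glo, 15 min at room temperature) following 48 h treatment. Cells had been plated at 500-1,000 per well and settled for 5 h beforehand.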

[9] = qHTS of pediatric cancer cell lines to identify multiple opportunities for drug repurposing: Confirmatory screen for NB-EBc1 cells (AID 1347115);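 also: cells exposed to compound for 48 h before the viability read; nearly all actives have a fitted effect of over 45% in size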; also: potency is read from the fitted curve at half-maximal effect
Method in brief: as §2

[10] = qHTS of pediatric cancer cell lines to identify multiple opportunities for drug repurposing: Confirmatory screen for BT-12 cells (AID 1347112); also: nearly all actives have a fitted effect of over 55% in size; also: potency is read from the fitted curve at half-maximal effect
Method in brief: as §2

Measured: Potency

CNC(C)Cc1ccc2c(c1)OCO2 (stereo not drawn)
inactive: [1] | [2] | [3]

O=C(CCCN1CCC(n2c(=O)[nH]c3ccccc32)CC1)c1ccc(F)cc1
inactive: [4] | [2] | [3] | [5]

CN(C)C(=S)SSC(=S)N(C)C
active: [4] 188 nM | [2] 0.299 µM | [3] 1.68 µM | [5] 0.211 µM | [6] 1.31 µM | [7] 0.329 µM | [8] 928 nM | [9] 0.928 µM

C#C[C@]1(O)CC[C@H]2[C@@H]3CCC4=CC(=O)CCC4=C3C=C[C@@]21CC
inactive: [1] | [2]

C[C@@H]1O[C@@H](O[C@@H]2C=C3CC[C@@H]4[C@H](CC[C@]5(C)[C@@H](c6ccc(=O)oc6)CC[C@]45O)[C@@]3(C)CC2)[C@H](O)[C@H](O)[C@H]1O
inactive: [3]
active: [4] 1.5 nM | [2] 0.0075 µM | [6] 0.0827 µM | [7] 0.0585 µM | [8] 29.3 nM | [10] 0.0414 µM | [9] 0.0293 µM

COc1cc(C[C@@H](C)N)c(OC)cc1Br
inactive: [2] | [3] | [5]

CCCN(CCC)CCc1c[nH]c2ccccc12
inactive: [2] | [3]

CCO[C@H]1O[C@@H]2OC3(C)CC[C@H]4[C@H](C)CC[C@@H]([C@H]1C)[C@@]24OO3
inactive: [1] | [2] | [3]

C[C@H](CN1CCOCC1)C(C(=O)N1CCCC1)(c1ccccc1)c1ccccc1
inactive: [2]
active: [5] 46.9 µM

CN1[C@@H]2CC[C@H]1CC(OC(=O)c1cc(Cl)cc(Cl)c1)C2 (stereo partly drawn)
not listed: [4]
inactive: all other assays above

NC(=O)OCCCc1ccccc1
inactive: [4] | [2] | [3] | [5]

CCC(OC(C)=O)C(CC(C)NC)(c1ccccc1)c1ccccc1 (stereo not drawn)
inactive: [2]
active: [4] 27600 nM | [5] 31 µM

CC[C@H](O)C(C[C@H](C)N(C)C)(c1ccccc1)c1ccccc1
active: [5] 44.1 µM
inactive: [2]

CN(C)CCc1c[nH]c2cccc(O)c12
inactive: [1] | [2] | [3] | [5]

CCCCCCCCC(=O)NCc1ccc(O)c(OC)c1
not listed: [1] | [8]
inactive: all other assays above

CC(C)=CCN1CC[C@@]2(C)c3cc(O)ccc3C[C@@H]1[C@@H]2C
inactive: [1] | [2] | [3] | [5]

ClC1=C(Cl)C2(Cl)C(CBr)CC1(Cl)C2(Cl)Cl (stereo not drawn)
active: [8] 10400 nM
not listed: [1] | [7]
inactive: all other assays above

CC[C@H]1C[C@@H]2C[C@H]3c4[nH]c5ccc(OC)cc5c4CCN(C2)[C@@H]13
active: [5] 30 µM
inactive: [2] | [3]

Clc1ccc(CO/N=C(\Cn2ccnc2)c2ccc(Cl)cc2Cl)c(Cl)c1
inactive: [2] | [3]

O=C1NCN(c2ccccc2)C12CCN(CCCOc1ccc(F)cc1)CC2
inactive: [2] | [3] | [5]

CN1C(=O)[C@@H](NC(=O)c2cc3ccccc3[nH]2)N=C(c2ccccc2)c2ccccc21
inactive: [1] | [2] | [3]

CCOC(=O)NC(O)C(Cl)(Cl)Cl (stereo not drawn)
inactive: [4] | [2] | [3] | [5]

O=C(CBr)Nc1ccc(Cl)cc1C(=O)c1ccccc1F
inactive: [4] | [2] | [3] | [5]

O=C(CCl)c1ccc(Cl)cc1Cl
inactive: [2] | [3]

CN(C)CCc1c[nH]c2ccc(O)cc12
inactive: [2] | [3]

C=CCN1CC[C@]23CCCC[C@H]2[C@H]1Cc1ccc(O)cc13
inactive: [4] | [2] | [3] | [5]

NC1(c2ccccc2)CCCCC1
inactive: [2] | [3]

C[C@]12Cc3nonc3C[C@@H]1CC[C@@H]1[C@@H]2CC[C@@]2(C)[C@H]1CC[C@]2(C)O
inactive: [2] | [3]

N#Cc1nn(-c2c(Cl)cc(C(F)(F)F)cc2Cl)c(N)c1S(=O)C(F)(F)F (stereo not drawn)
inactive: [2] | [3]

CCCCCCCCCCCC[N+](C)(C)CCOc1ccccc1
active: [4] 23700 nM | [5] 16.8 µM | [6] 11.7 µM | [7] 8.27 µM | [8] 7370 nM
inactive: [2]

C[C@@H]1C[C@@H]([C@H](O)CC2CC(=O)NC(=O)C2)C(=O)[C@@H](C)C1
inactive: [2] | [3]
active: [4] 473 nM and 235 nM | [5] 4.69 µM | [7] 1.65 µM | [8] 928 nM and 1.31 µM | [10] 2.93 µM
